Screening data as filed in PubChem BioAssay.
Most compounds without a hit are left out; they make up all but 7.5% or so of the library.
HCV inhibitor = blocks hepatitis C virus; Huh7.5.1 HCVcc-Cre infection, luciferase reporter, 44 h; Potency, µM (titrated, usually from 41.8 µM), actives largely listed as inhibitors; 3.4% of 340,000 active
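Seed cells (1,000/well) for 4 h; treat with compound and infect with HCVcc-Cre, moi about 0.5. Incubate 44 h, then detect luciferase activity.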
Giardia FBPA inh = blocks Giardia fructose-bisphosphate aldolase activity. A8B2U2. purified Giardia FBPA. Potency, µM (titrated, usually from 59.6 µM), actives largely listed as inhibitors. 0.71% of 290,000 active. AID 2451; also: nearly all actives have a fitted effect of over 55% in size
Target sequence (A8B2U2 whole entry, looked up): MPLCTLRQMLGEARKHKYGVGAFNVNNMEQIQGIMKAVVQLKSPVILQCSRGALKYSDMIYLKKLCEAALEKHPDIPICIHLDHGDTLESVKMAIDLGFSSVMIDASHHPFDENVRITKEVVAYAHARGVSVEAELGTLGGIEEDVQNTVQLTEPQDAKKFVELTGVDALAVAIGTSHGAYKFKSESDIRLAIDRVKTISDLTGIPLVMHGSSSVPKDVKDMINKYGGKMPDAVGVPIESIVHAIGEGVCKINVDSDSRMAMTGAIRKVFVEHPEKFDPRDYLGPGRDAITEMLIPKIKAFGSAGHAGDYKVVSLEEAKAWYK
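Giardia FBPA (40 nM reagent) was preincubated 10 min at RT with compound (up to 57.5 uM final), then substrate plus GAPDH/TPI/NAD/arsenate coupling system with diaphorase/resazurin was added; resorufin fluorescence (525/598 nm) was read after 20 min.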
Vaccinia mCherry = inhibitors of vaccinia virus infection (mCherry reporter signal); Vaccinia virus mCherry reporter infection, fluorescence; Potency, µM (doses to about 36.5 µM), most hits filed as inhibitors; 0.63% of 310,000 active; AID 720579; calls by dose curve; tested in A549 cells; also: nearly all actives have a fitted effect of over 35% in size
FMDV inh = antivirals against foot and mouth disease virus. FMDV antiviral cell-based qHTS. Potency, µM (titrated, usually from 57.9 µM), usual class: inhibitors. 1.2% of 410,000 active. AID 1159524; calls by dose curve; tested in HEK293T cells; also: read-out not given here; nearly all actives have a fitted effect of over 45% in size
VACV Venus inh = vaccinia inhibition (Venus reporter). 0.46% of 330,000 active. Vaccinia virus Venus reporter expression, fluorescence. Potency, µM (doses to about 36.5 µM), usual class: inhibitors; calls by dose curve; tested in A549 cells; also: nearly all actives have a fitted effect of over 30% in size
HCMV inh = blocks human cytomegalovirus replication | 4.5% of 410,000 active | activity change, negative = inhibition, % at 57.5 µM | HFF cells, HCMV-luciferase reporter, 72 h; hits give low values; in the data active = activity change below about -60%; inconclusive = no clear call, values can overlap the other calls; inactive = above about -39%
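After 16 h attachment at 37C, HFF cells received test compound and HCMV-luciferase (1 PFU/cell); reporter luminescence read 72 h later, data normalized against buffer-only and known inhibitor Salinomycin.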
Each line names hits and unclear results; the compound was inactive in the other large screens. Unless noted, calls follow the shape of the dose curve; as a rule, active = well fitted curve in the direction sought with a large enough effect; inconclusive = small, poorly fitted or top-dose-only effect, or another doubt; inactive = no such curve, though single readings can be large; an effect the other way counts as inactive or inconclusive.

CN(C)CC1CCC/C(=C/c2ccc(Cl)cc2)C1=O (stereo not given)	HCV inhibitor inconclusive, FMDV inh 40µM (no result: Giardia FBPA inh)
COc1ccc(C(=O)Oc2ccc(C(c3c(C)[nH][nH]c3=O)c3c(C)[nH][nH]c3=O)cc2OC)cc1	HCMV inh inconclusive (no result: HCV inhibitor, Giardia FBPA inh)
COc1ccc(-c2csc(C(C)(O)c3cccnc3)n2)cc1 (stereo not given)	HCMV inh -68.7 (no result: HCV inhibitor, Giardia FBPA inh)
C=C1C(=O)OC2C=C(CO)C3OC3C3OC3(C)CC(OC(=O)/C(=C/C)COC(C)=O)C12 (stereo not given)	HCV inhibitor inconclusive, Vaccinia mCherry inconclusive, FMDV inh 7.9µM, HCMV inh -100 (no result: Giardia FBPA inh)
N#CC1=C(N)OC2=C(CC/C2=C\c2ccccc2)C1c1ccccc1 (stereo not given)	FMDV inh 18µM
CC(C)n1cnc2c(Nc3ccc(F)c(Cl)c3)nc(NCCO)nc21	HCV inhibitor inconclusive, Vaccinia mCherry 10µM, VACV Venus inh inconclusive
CN(C)N1C(N)=C(C#N)C(c2cccs2)C2=C1CC(C)(C)CC2=O (stereo not given)	Giardia FBPA inh 18µM, HCMV inh inconclusive
CCCC/C=C1/CCC(CN(C)C)C1=O (stereo not given)	HCV inhibitor inconclusive, FMDV inh 28µM (no result: Giardia FBPA inh, HCMV inh)
COC(=O)C1=C(c2ccc(Cl)c(C(F)(F)F)c2)C[C@@H]2CC[C@H]1N2C(=O)NCCOc1ccccc1Cl	HCV inhibitor 10µM, FMDV inh inconclusive, VACV Venus inh inconclusive (no result: Giardia FBPA inh, HCMV inh)
CCCC1C2C(=O)N(c3cccc(C)c3)C(=O)C2ON1c1ccccc1 (stereo not given)	none (no result: Vaccinia mCherry, VACV Venus inh)
COc1ccccc1N1CCN(c2ccnc3cc(Cl)ccc23)CC1	HCV inhibitor inconclusive, Vaccinia mCherry 11µM, HCMV inh -63
COc1ccc(N2CCN(C(=O)Cc3c(C(=O)O)c(C)cn3C)CC2)cc1	none (no result: HCV inhibitor, Giardia FBPA inh)
CCCc1cc(NCc2ccccn2)n2nc(C)c(-c3ccccc3)c2n1	HCV inhibitor inconclusive, HCMV inh -95
CCOC(=O)C1=C(CC)OC(N)=C(C#N)C1c1cccs1 (stereo not given)	none (no result: FMDV inh)
Cc1cn([C@H]2C[C@H](O)[C@@H](CO)O2)c(=O)[nH]c1=O	none (no result: HCV inhibitor, Vaccinia mCherry, FMDV inh, VACV Venus inh, HCMV inh)
COc1ccc(S(=O)(=O)NCC2CCCN(C(=O)c3cccnc3)C2)cc1 (stereo not given)	HCMV inh -60
CN(C)CCCN(C(=O)c1ccc2ccccc2c1)c1nc2cc3c(cc2s1)OCO3	HCV inhibitor inconclusive, Vaccinia mCherry inconclusive, VACV Venus inh inconclusive, HCMV inh -62
CN(CCc1ccc(Cl)c(Cl)c1)C[C@@H](O)COc1ccc(NS(C)(=O)=O)cc1	none (no result: HCV inhibitor, Vaccinia mCherry, VACV Venus inh, HCMV inh)
CCN(CC)c1ccc(-n2c(C)c(C(C)=O)c(C(C)=O)c2C)cc1	FMDV inh inconclusive, HCMV inh -62.6 (no result: Vaccinia mCherry, VACV Venus inh)
CSc1nnc(CCNC(=O)c2ccc(-c3cccc(F)c3)cc2)n1-c1ccc(F)cc1	none (no result: HCV inhibitor, Giardia FBPA inh, HCMV inh)
NS(=O)(=O)c1cc(C(=O)NCC2CCCCC2)ccc1Cl	none
CCN1CCN(C(c2cccnc2)c2c(NC(=O)c3ccco3)sc(C)c2C)CC1 (stereo not given)	HCV inhibitor inconclusive (no result: Giardia FBPA inh, Vaccinia mCherry, VACV Venus inh)
O=C1C(Cl)=C(N2CCCCC2)C(=O)C(Cl)=C1c1cnc(N2CCCCC2)s1	HCV inhibitor inconclusive, Giardia FBPA inh 7.1µM (no result: Vaccinia mCherry, VACV Venus inh, HCMV inh)
Cc1cc(N2CCN(C)CC2)ccc1NC(=O)c1c2c(nc3ccccc13)CCN(Cc1ccccc1)C2	HCV inhibitor 2µM, VACV Venus inh inconclusive (no result: HCMV inh)
Cc1ccc(O)c(-c2cc(-c3cccc(F)c3)n[nH]2)c1	HCV inhibitor 10µM (no result: Vaccinia mCherry, VACV Venus inh)
CCCNC(=O)N1[C@H]2CC[C@@H]1C(C(=O)OC)=C(c1ccc(F)cc1F)C2	none (no result: Giardia FBPA inh)
O=C(CCOc1ccccc1)Nc1ccc(S(=O)(=O)Nc2ncccn2)cc1	none (no result: Giardia FBPA inh, Vaccinia mCherry, VACV Venus inh)
COCc1nnc(NC(=O)c2ccc(OC)cc2OC)s1	none
CCc1ncn(CCc2ccccc2OC)c1C(C)C	none (no result: HCV inhibitor, Giardia FBPA inh)
COc1ccccc1NS(=O)(=O)c1cc(NC(=O)CC(C)(C)C)ccc1N1CCOCC1	HCV inhibitor inconclusive, HCMV inh inconclusive
CC(C)c1ccc(NC(=O)c2ccc(CN3CC(=O)N4CCCCC4C3=O)cc2)cc1 (stereo not given)	none (no result: HCV inhibitor, Giardia FBPA inh)
c1ccc(CCNCc2cccnc2)cc1	Giardia FBPA inh inconclusive, HCMV inh inconclusive (no result: Vaccinia mCherry, VACV Venus inh)
N#CCn1c(CCl)nc2ccccc2c1=O	FMDV inh 7.9µM (no result: Vaccinia mCherry, VACV Venus inh)
CCN(CC)CCN(C(=O)c1cc2c(ccc3ccccc32)oc1=O)c1nc2cc3c(cc2s1)OCCO3	Vaccinia mCherry 10µM, VACV Venus inh inconclusive, HCMV inh -98
COc1ccccc1N(Cc1ccccc1)S(=O)(=O)c1cccc(C(=O)Nc2cc(C)ccn2)c1	HCV inhibitor inconclusive, FMDV inh inconclusive, HCMV inh -89.9
NC(=O)C1Cc2ccccc2CN1C(=O)c1cc(C2CC2)nn1-c1ccccc1 (stereo not given)	HCV inhibitor inconclusive, HCMV inh -77 (no result: Giardia FBPA inh, Vaccinia mCherry, VACV Venus inh)
O=S(=O)(c1ccccc1OC(F)(F)F)N1CCN(c2ccnc3cc(Cl)ccc23)CC1	HCV inhibitor inconclusive, FMDV inh inconclusive (no result: Giardia FBPA inh, Vaccinia mCherry, VACV Venus inh)
COC(=O)C1=C(c2ccc(F)cc2OCc2ccccc2)C[C@@H]2CC[C@H]1N2C(=O)NCc1ccccc1Cl	HCV inhibitor inconclusive, VACV Venus inh inconclusive, HCMV inh -63 (no result: Giardia FBPA inh)
Cc1[nH][nH]c(=O)c1C(c1ccc(-c2ccc(Cl)cc2Cl)o1)c1c(C)[nH][nH]c1=O	Giardia FBPA inh 13µM (no result: HCV inhibitor, Vaccinia mCherry, FMDV inh, VACV Venus inh, HCMV inh)
COc1ccc(C(C(=O)NC2CCCCC2)N(CC2CCCO2)C(=O)CCCC(=O)Nc2ccccn2)cc1 (stereo not given)	none
COC(=O)C1=C(c2cc3ccccc3o2)C[C@@H]2CC[C@H]1N2C(=O)N1CCCC1	HCV inhibitor inconclusive, HCMV inh -60 (no result: Giardia FBPA inh)
COc1cccc(/C=C2/CCC(CN(C)C)C2=O)c1 (stereo not given)	HCV inhibitor inconclusive, FMDV inh 25µM, HCMV inh -87 (no result: Giardia FBPA inh)
Cc1ccc(CNCc2c(C(=O)O)n(Cc3ccccc3C)c3cc(C)ccc23)cc1	Vaccinia mCherry inconclusive, FMDV inh inconclusive, VACV Venus inh inconclusive (no result: HCV inhibitor, Giardia FBPA inh)
N#CCSc1nnc(COc2cccc3ccccc23)n1-c1cccc(Cl)c1	HCV inhibitor inconclusive, Vaccinia mCherry inconclusive, FMDV inh inconclusive, VACV Venus inh inconclusive
